Data as given in the supplement of paper PMC10849652.
Targets with a hit are over-represented here; the source holds about 7,900 in all. About 0.6% of all pairs of compound and target were hits. Unmarked numbers belong to inactive results.

Compound: NC(=O)Nc1cc(-c2cccc(F)c2)sc1C(=O)N[C@H]1CCCNC1
Assay: log2 fold change, soluble protein after heating vs DMSO (PISA); higher = thermal stabilisation; K562 cells, 10 uM, 30 min; active = over 0.2 and 3.5 SD of the protein, either way, in both replicates (recomputed)
In short: (§1)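 K562 cells at 2×10^6 cells/mL were treated with 10 μM compound for 30 min. Aliquots were heated for 3 min across 48°C-58°C, pooled, and extracted in PBS with 0.5% NP-40 at 4°C; soluble protein was the supernatant after 21,000xg for 90 min. Soluble protein was quantified by TMTpro 16plex LC-MS/MS with channel sums equalised, and reported as log2 fold change in thermal stability against DMSO controls, with values from duplicates.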

Chain of UniProt Q2TAC2 (Q2TAC2 whole entry, looked up): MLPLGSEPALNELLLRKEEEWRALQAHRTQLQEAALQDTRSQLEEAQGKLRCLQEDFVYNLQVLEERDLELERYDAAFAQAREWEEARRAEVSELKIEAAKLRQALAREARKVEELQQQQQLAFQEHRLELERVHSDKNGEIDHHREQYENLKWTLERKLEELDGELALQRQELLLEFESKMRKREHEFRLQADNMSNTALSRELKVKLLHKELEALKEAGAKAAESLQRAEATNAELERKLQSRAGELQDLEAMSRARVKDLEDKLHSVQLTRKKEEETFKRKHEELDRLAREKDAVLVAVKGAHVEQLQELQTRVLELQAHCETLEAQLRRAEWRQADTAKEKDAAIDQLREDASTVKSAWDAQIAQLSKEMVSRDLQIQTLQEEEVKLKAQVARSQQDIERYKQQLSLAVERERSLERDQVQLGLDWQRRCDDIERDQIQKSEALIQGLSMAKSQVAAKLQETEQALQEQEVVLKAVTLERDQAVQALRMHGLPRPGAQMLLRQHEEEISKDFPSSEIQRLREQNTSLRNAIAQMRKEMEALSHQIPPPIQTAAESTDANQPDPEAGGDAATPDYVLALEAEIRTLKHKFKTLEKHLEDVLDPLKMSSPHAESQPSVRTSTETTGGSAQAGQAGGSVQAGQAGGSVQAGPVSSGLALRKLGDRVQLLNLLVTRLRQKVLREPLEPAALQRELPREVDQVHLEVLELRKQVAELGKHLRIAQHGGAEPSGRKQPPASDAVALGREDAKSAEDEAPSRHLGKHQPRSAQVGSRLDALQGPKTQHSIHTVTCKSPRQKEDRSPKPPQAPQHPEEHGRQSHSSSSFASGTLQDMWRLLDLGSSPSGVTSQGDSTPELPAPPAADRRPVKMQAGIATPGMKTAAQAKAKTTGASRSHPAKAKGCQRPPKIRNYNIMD
Chain of UniProt Q9BSQ5 (Q9BSQ5 whole entry, looked up): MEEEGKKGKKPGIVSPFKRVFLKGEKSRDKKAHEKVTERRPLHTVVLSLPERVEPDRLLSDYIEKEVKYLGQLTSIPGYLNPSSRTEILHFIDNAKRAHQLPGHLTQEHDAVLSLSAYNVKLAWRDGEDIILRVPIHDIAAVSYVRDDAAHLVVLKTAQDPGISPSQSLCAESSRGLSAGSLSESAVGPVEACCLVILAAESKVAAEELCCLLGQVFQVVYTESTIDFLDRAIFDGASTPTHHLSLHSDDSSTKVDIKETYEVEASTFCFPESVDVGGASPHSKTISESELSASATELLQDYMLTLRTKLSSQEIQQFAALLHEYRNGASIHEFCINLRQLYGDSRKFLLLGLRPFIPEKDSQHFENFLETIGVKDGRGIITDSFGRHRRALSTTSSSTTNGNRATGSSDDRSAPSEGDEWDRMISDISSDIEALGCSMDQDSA
Chain of UniProt O95628 (O95628 whole entry, looked up): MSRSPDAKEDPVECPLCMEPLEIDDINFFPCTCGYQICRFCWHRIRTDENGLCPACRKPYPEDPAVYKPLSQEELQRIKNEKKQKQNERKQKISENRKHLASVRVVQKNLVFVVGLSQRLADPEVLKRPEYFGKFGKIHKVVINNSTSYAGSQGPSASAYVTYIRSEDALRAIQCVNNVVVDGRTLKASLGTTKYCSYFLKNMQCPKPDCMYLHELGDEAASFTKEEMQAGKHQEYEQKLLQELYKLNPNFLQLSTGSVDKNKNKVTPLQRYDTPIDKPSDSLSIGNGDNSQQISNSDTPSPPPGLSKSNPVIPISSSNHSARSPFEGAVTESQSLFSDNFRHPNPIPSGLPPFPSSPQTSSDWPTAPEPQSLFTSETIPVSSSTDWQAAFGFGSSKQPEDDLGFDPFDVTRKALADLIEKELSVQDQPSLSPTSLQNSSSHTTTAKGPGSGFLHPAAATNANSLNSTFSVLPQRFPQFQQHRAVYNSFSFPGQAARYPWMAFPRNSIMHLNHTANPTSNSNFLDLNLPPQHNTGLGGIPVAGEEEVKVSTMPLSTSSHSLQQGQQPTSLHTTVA
Chain of UniProt Q9UHN6 (Q9UHN6 whole entry, looked up): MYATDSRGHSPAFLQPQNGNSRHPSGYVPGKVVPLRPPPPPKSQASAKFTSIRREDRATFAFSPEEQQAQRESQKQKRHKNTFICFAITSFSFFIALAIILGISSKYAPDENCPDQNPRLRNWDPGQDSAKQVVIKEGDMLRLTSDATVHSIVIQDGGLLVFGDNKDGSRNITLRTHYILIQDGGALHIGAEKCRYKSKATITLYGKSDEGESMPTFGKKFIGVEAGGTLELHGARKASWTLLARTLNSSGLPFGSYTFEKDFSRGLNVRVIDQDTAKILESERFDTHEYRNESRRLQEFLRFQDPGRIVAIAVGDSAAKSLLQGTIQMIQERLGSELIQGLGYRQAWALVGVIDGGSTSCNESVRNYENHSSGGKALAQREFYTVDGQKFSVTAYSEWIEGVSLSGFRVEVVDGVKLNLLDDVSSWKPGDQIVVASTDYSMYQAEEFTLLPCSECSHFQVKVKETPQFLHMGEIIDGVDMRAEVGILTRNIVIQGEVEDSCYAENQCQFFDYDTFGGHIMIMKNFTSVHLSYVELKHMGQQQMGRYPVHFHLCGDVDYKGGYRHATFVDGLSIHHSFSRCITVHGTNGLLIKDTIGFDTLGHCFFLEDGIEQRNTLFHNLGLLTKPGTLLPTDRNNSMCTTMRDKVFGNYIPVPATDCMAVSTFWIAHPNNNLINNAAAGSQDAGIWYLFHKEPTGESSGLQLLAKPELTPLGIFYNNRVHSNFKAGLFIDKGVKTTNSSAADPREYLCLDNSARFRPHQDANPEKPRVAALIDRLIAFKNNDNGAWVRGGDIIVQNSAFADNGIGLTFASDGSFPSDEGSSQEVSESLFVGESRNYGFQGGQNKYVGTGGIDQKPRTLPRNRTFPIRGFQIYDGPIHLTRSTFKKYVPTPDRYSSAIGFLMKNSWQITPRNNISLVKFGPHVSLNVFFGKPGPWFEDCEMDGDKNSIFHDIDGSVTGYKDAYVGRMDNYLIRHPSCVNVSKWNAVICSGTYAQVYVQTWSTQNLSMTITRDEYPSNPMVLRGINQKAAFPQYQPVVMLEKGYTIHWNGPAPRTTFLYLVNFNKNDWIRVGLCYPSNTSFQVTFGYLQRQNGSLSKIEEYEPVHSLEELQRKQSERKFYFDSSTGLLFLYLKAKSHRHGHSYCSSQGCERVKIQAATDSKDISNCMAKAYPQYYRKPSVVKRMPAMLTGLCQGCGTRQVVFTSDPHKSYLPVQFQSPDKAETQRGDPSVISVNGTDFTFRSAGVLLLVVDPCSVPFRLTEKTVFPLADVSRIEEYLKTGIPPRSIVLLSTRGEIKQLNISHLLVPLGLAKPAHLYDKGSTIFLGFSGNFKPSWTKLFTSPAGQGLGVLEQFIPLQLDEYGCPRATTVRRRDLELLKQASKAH
Chain of UniProt Q6UUV7 (Q6UUV7 whole entry, looked up): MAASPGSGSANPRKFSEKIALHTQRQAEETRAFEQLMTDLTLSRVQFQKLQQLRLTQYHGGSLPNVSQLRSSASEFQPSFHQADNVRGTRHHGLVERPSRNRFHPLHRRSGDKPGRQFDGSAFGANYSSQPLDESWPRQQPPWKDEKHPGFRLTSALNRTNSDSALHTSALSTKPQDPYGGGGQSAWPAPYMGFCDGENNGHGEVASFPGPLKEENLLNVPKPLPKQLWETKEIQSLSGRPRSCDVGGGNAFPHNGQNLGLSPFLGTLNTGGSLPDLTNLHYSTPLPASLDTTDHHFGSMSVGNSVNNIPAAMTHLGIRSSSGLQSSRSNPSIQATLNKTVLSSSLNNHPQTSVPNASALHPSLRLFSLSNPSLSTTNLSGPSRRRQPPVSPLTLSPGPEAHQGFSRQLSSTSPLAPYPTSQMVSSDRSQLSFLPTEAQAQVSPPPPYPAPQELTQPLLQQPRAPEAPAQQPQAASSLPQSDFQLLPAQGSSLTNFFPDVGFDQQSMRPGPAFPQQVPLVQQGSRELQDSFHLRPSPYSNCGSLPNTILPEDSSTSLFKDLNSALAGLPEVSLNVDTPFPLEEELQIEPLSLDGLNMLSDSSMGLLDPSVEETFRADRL
Chain of UniProt Q70SY1 (Q70SY1 whole entry, looked up): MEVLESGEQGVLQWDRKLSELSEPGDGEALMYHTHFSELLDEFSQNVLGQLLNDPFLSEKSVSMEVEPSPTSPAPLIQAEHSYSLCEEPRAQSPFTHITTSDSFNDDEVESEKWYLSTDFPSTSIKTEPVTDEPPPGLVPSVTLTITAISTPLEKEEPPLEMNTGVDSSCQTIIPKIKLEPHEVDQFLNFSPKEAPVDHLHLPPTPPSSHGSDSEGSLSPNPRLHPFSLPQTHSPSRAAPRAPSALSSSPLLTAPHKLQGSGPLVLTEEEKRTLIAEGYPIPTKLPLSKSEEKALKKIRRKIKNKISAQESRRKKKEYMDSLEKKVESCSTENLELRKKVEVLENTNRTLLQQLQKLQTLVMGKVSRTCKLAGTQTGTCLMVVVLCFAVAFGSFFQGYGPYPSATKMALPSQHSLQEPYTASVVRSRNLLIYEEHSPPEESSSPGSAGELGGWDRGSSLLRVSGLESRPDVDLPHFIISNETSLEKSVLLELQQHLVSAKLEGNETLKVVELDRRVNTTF
Chain of UniProt P30281 (P30281 whole entry, looked up): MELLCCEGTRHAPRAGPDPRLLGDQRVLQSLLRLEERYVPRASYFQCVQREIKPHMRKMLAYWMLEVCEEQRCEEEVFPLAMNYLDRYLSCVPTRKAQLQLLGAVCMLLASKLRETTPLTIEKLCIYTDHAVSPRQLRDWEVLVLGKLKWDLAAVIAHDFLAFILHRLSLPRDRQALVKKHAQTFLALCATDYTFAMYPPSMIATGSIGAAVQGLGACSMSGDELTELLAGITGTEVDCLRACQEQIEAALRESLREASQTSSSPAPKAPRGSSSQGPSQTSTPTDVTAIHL
Chain of UniProt A8MTT3 (A8MTT3 whole entry, looked up): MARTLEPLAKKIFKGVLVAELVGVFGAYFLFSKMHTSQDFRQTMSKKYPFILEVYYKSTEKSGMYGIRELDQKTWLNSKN
Chain of UniProt Q8N668 (Q8N668 whole entry, looked up): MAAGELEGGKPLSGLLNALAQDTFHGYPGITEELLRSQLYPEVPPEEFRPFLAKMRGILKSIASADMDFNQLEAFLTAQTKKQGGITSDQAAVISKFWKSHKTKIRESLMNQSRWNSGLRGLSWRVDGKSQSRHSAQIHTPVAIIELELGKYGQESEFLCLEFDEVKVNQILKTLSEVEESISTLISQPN

**Q.** How did the log2 fold change turn out when CCM2 isoform 2 (UniProt Q9BSQ5) was run?
**A.** -0.103

**Q.** CCDC167 (UniProt Q9P0B6) was tested. Which log2 fold change did it give?
**A.** 0.014

**Q.** With CD68 (UniProt P34810) as the target, how does the log2 fold change read?
**A.** 0.039

**Q.** CRTC1 isoform 2 (UniProt Q6UUV9) was tested. Which log2 fold change did it give?
**A.** -0.132

**Q.** How did the log2 fold change turn out when CCDC57 (UniProt Q2TAC2) was run?
**A.** -0.025

**Q.** With C6orf120 (UniProt Q7Z4R8) as the target, how does the log2 fold change read?
**A.** 0.068

**Q.** For COMMD3-BMI1 (UniProt R4GMX3), which log2 fold change is on record?
**A.** 0.003

**Q.** How did the log2 fold change turn out when COMMD1 (UniProt Q8N668) was run?
**A.** -0.043

**Q.** For CRLS1 (UniProt Q9UJA2), which log2 fold change is on record?
**A.** 0.323 (active)

**Q.** With CD84 (UniProt Q9UIB8) as the target, how does the log2 fold change read?
**A.** -0.182

**Q.** For CRTC3 (UniProt Q6UUV7), which log2 fold change is on record?
**A.** -0.754 (active)

Compound: NC(=O)c1cnc(N[C@@H]2CCCC[C@@H]2N)nc1Nc1cccc(-n2nccn2)c1
Assay: as above
In short: as §1

**Q.** Which log2 fold change does the source give for CCND3 (UniProt P30281) here?
**A.** -0.204

**Q.** Which log2 fold change does the source give for CEMIP2 (UniProt Q9UHN6) here?
**A.** 0.072

**Q.** For CCDC82 (UniProt Q8N4S0), which log2 fold change is on record?
**A.** -0.083

**Q.** How did the log2 fold change turn out when C5orf30 (UniProt Q96GV9) was run?
**A.** -0.191

**Q.** How did the log2 fold change turn out when CNOT4 isoform 9 (UniProt O95628) was run?
**A.** -0.115

**Q.** CKS2 (UniProt P33552) was tested. Which log2 fold change did it give?
**A.** -0.021

**Q.** CASK (UniProt O14936) was tested. Which log2 fold change did it give?
**A.** 0.026

**Q.** Which log2 fold change does the source give for CFAP47 (UniProt Q6ZTR5) here?
**A.** 0.022

**Q.** How did the log2 fold change turn out when CRTC1 isoform 2 (UniProt Q6UUV9) was run?
**A.** -0.151

**Q.** For COMMD3-BMI1 (UniProt R4GMX3), which log2 fold change is on record?
**A.** 0.076

**Q.** CEBPZOS (UniProt A8MTT3) was tested. Which log2 fold change did it give?
**A.** 0.022

**Q.** How did the log2 fold change turn out when CLASP2 (UniProt O75122) was run?
**A.** -0.049

**Q.** Which log2 fold change does the source give for CLINT1 (UniProt Q14677) here?
**A.** 0.001

**Q.** How did the log2 fold change turn out when CARD9 (UniProt Q9H257) was run?
**A.** 0.37

**Q.** For CREB3L2 (UniProt Q70SY1), which log2 fold change is on record?
**A.** -0.102

**Q.** How did the log2 fold change turn out when CD84 (UniProt Q9UIB8) was run?
**A.** -0.036

**Q.** For CCDC187, A0A1W2PQX5, which log2 fold change is on record?
**A.** -0.147

**Q.** CAD (UniProt H7BZB3) was tested. Which log2 fold change did it give?
**A.** 0.124

**Q.** With CDK2AP2 (UniProt O75956) as the target, how does the log2 fold change read?
**A.** -0.05

Compound: NC1(c2ccc(-c3nc4ccn5c(=O)[nH]nc5c4cc3-c3ccccc3)cc2)CCC1
Assay: as above
In short: as §1

**Q.** With CCM2 isoform 2 (UniProt Q9BSQ5) as the target, how does the log2 fold change read?
**A.** -0.09

**Q.** For CCDC167 (UniProt Q9P0B6), which log2 fold change is on record?
**A.** 0.046

**Q.** For CCND3 (UniProt P30281), which log2 fold change is on record?
**A.** -0.001

**Q.** CEMIP2 (UniProt Q9UHN6) was tested. Which log2 fold change did it give?
**A.** -0.243

**Q.** For CCDC82 (UniProt Q8N4S0), which log2 fold change is on record?
**A.** -0.146

**Q.** CNOT4 isoform 9 (UniProt O95628) was tested. Which log2 fold change did it give?
**A.** -0.077

**Q.** CD68 (UniProt P34810) was tested. Which log2 fold change did it give?
**A.** -0.106

**Q.** How did the log2 fold change turn out when CKS2 (UniProt P33552) was run?
**A.** -0.039

**Q.** For CCDC57 (UniProt Q2TAC2), which log2 fold change is on record?
**A.** -0.014

**Q.** For CEBPZOS (UniProt A8MTT3), which log2 fold change is on record?
**A.** -0.124

**Q.** For CLASP2 (UniProt O75122), which log2 fold change is on record?
**A.** 0.046

**Q.** Which log2 fold change does the source give for COMMD1 (UniProt Q8N668) here?
**A.** 0.051

**Q.** For CLINT1 (UniProt Q14677), which log2 fold change is on record?
**A.** 0.037

**Q.** How did the log2 fold change turn out when CFAP58 (UniProt Q5T655) was run?
**A.** 0.028

**Q.** Which log2 fold change does the source give for CNRIP1 (UniProt Q96F85) here?
**A.** 0.258

**Q.** Which log2 fold change does the source give for CSNK1A1 isoform 3 (UniProt P48729) here?
**A.** -0.204

**Q.** How did the log2 fold change turn out when CRLS1 (UniProt Q9UJA2) was run?
**A.** 0.027

**Q.** CREB3L2 (UniProt Q70SY1) was tested. Which log2 fold change did it give?
**A.** -0.074

**Q.** With CCNL1 (UniProt Q9UK58) as the target, how does the log2 fold change read?
**A.** -0.224

**Q.** For CDK2AP2 (UniProt O75956), which log2 fold change is on record?
**A.** 0.14

**Q.** With CLN3 (UniProt Q13286) as the target, how does the log2 fold change read?
**A.** -0.112

**Q.** Which log2 fold change does the source give for CRTC3 (UniProt Q6UUV7) here?
**A.** -0.007

Compound: NCC(=O)Nc1ccc(-n2nc(C(F)(F)F)cc2-c2ccc3c(ccc4ccccc43)c2)cc1
Assay: as above
In short: as §1

**Q.** For CCM2 isoform 2 (UniProt Q9BSQ5), which log2 fold change is on record?
**A.** -0.067

**Q.** For CCND3 (UniProt P30281), which log2 fold change is on record?
**A.** 0.184

**Q.** Which log2 fold change does the source give for CEMIP2 (UniProt Q9UHN6) here?
**A.** -0.072

**Q.** With CCDC82 (UniProt Q8N4S0) as the target, how does the log2 fold change read?
**A.** -0.063

**Q.** Which log2 fold change does the source give for CNOT4 isoform 9 (UniProt O95628) here?
**A.** 0.11

**Q.** Which log2 fold change does the source give for CFAP47 (UniProt Q6ZTR5) here?
**A.** -0.024

**Q.** How did the log2 fold change turn out when CRTC1 isoform 2 (UniProt Q6UUV9) was run?
**A.** 0.01

**Q.** How did the log2 fold change turn out when CCDC57 (UniProt Q2TAC2) was run?
**A.** -0.04

**Q.** With C6orf120 (UniProt Q7Z4R8) as the target, how does the log2 fold change read?
**A.** -0.018

**Q.** How did the log2 fold change turn out when CEBPZOS (UniProt A8MTT3) was run?
**A.** 0.028

**Q.** COMMD1 (UniProt Q8N668) was tested. Which log2 fold change did it give?
**A.** -0.069

**Q.** How did the log2 fold change turn out when CLINT1 (UniProt Q14677) was run?
**A.** 0.034

**Q.** With CRLS1 (UniProt Q9UJA2) as the target, how does the log2 fold change read?
**A.** 0.06

**Q.** With CREB3L2 (UniProt Q70SY1) as the target, how does the log2 fold change read?
**A.** 0.035

**Q.** For CA1 (UniProt E5RIF9), which log2 fold change is on record?
**A.** -0.029

**Q.** For CLCN5 isoform 2 (UniProt P51795), which log2 fold change is on record?
**A.** 0.004

**Q.** For CLN3 (UniProt Q13286), which log2 fold change is on record?
**A.** -0.124

**Q.** Which log2 fold change does the source give for CRTC3 (UniProt Q6UUV7) here?
**A.** 0.001
